# In the library only some 2.3% were active in any assay of this set; here they are far more common.
# ATXN2 expr inh = Primary qHTS for Inhibitors of ATXN expression; HEK-293 ATXN2-luciferase reporter, luminescence, 24 h; Potency, µM (series often up to 57 µM), inactives show at the top dose activity change, negative = inhibition, usual class: inhibitors; hit rate 0.72% among 360,000; note: % is set by controls: 0 for no effect and ±100 for the full control effect; nearly all actives have a fitted effect of over 55% in size
#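 qHTS (up to 57 uM final) was run with 24 h compound exposure of reporter cells at 37 °C. Each well was multiplexed: SteadyGlo luminescence measured ATXN2-luciferase expression after a fluorogenic Gly-Phe-AFC viability readout (25 uM final).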
# ATXN viability = Viability Counterscreen for Primary qHTS for Inhibitors of ATXN expression; S2 cells (HEK-293 line with an ATXN2-luciferase reporter) viability, CellTiter-Fluor protease fluorescence, 24 h; Potency, µM (titrated, usually from 56.7 µM), actives largely listed as cytotoxic; hit rate 0.49% among 400,000; AID 651635, 2014; note: nearly all actives have a fitted effect of over 40% in size
# TGFb inhibitor = qHTS for Inhibitors of TGF-b; Potency, µM (titrated, usually from 46.1 µM), for inactives: at the top dose activity, negative = inhibition, hits mostly inhibitors; HepG2 CAGA-GFP TGF-b/SMAD3 reporter, GFP fluorescence, 18 h; TGF-beta stimulated, 500 pg/mL final; hit rate 1.2% among 410,000; AID 588855, 2011; note: % is set by controls: 0 for no effect and ±100 for the full control effect; nearly all actives have a fitted effect of over 65% in size
#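 Read-out: total well GFP (ex488/em500-530) summed from mean per-cell fluorescence. Cells: HEPG2 CAGA-GFP, 1% FBS DMEM, 18 h at 37 degrees C with 500 pg/mL final TGF-beta. Unstimulated wells served as the full-inhibition control; stimulated DMSO wells = 0%.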
# HepG2 viability = qHTS for Inhibitors of TGF-b: Cytotox Counterscreen; HepG2 CAGA-GFP viability, ATP luminescence, 18 h; hit rate 0.76% among 410,000; Potency, µM (top dose mostly 46.1 µM), without a hit: at the top dose activity change, negative = cytotoxicity, actives largely listed as cytotoxic
#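 CellTiter-Glo luminescence gave cytotoxicity after 18 hours at 37 degrees C. The cells were HepG2 CAGA-GFP in 1% FBS DMEM, stimulated with 500 pg/mL TGF-beta after compound addition. %Activity was normalised to no-cell wells (complete cell-killing) and DMSO (no toxicity), and curves were fitted and classified.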
# Numbers without * were called inactive; i = inactive; u = inconclusive; x = no result given. Calls come from the whole dose curve; as a rule, active = well fitted curve in the direction sought with a large enough effect; inconclusive = small, poorly fitted or top-dose-only effect, or another doubt; inactive = no such curve, though single readings can be large; an effect the other way counts as inactive or inconclusive. Potency is the fitted concentration of half-maximal effect.
SMILES,ATXN2 expr inh,ATXN viability,TGFb inhibitor,HepG2 viability
CCc1cc(C(=O)N2CCN(C(=O)c3ccccc3)CC2)sc1C,-18.0%,i,0.0%,5.01µM*
CC(=NNC(=S)N1CCN(C2CCCCCC2)CC1)c1ccccn1,-82.0%,1.19µM*,u,-79.3%
O=C(c1ccc(F)cc1)N1CCC[C@H](c2nc(-c3ccc(F)cc3)no2)C1,15.8%,x,x,x
Nc1ccc(C(=O)N2CC3CC(CN(Cc4ccccc4)C3)C2)cc1,0.3%,i,x,x
COC(=O)c1ccc(-n2c(C)cc(-c3csc(NC(=O)c4ccc(S(=O)(=O)N(C)C)cc4)n3)c2C)cc1,-1.3%,i,u,12.6µM*
O=C(Nc1ccncc1)c1cnn2c1NC(=C1CC1)C=C2C(F)F,x,x,1.1%,2.3%
CCCCc1c(-c2cccc(OC)c2)ncn1CCc1ccccc1OC,22.4µM*,x,x,x
CCOC(=O)COc1ccc2ccccc2c1/C=C/[N+](=O)[O-],u,14.1µM*,5.01µM*,5.62µM*
COc1ccc(C2N=C(Nc3nc4ccccc4o3)NC3=C2C(=O)CC(C)(C)C3)cc1 (stereo not drawn),x,x,17.6%,9.6%
CCCCNc1ccc(C(F)(F)F)cc1S(=O)(=O)NCCc1ccc(F)cc1,0.0%,u,u,5.01µM*
Cc1ccc(N(CC(O)Cn2c3ccccc3c3ccccc32)S(=O)(=O)c2ccc(F)cc2)cc1 (stereo not drawn),x,x,8.91µM*,14.1µM*
CCOc1ccc2nc(NC(=O)c3ccccn3)sc2c1,25.1µM*,u,-8.7%,-32.2%
FC(F)(F)c1cccc(NC(=S)NCc2ccc(Cl)cc2)c1,u,x,10µM*,15.8µM*
CC1CN(C(=O)/C=C/c2ccc([N+](=O)[O-])s2)CC(C)O1 (stereo not drawn),-23.9%,i,u,10µM*
O=C(NCc1cccnc1)c1cnn(-c2nccc(-c3cccs3)n2)c1C1CC1,x,i,x,x
COc1cccc(CNC(=O)c2sc3ncccc3c2-n2c(C)ccc2C)c1OC,u,u,u,-88.2%
CCC(CO)Oc1cc(NCc2ccc(Cl)cc2)c2ncn(C(C)C)c2c1 (stereo not drawn),u,u,u,-23.2%
Cc1ncc([N+](=O)[O-])n1C,1.4%,i,x,x
CCCCNC(=S)N/N=C/C1=CCC2CC1C2(C)C (stereo not drawn),2.0%,i,11.2µM*,1.7%
NC1CCc2ccccc21 (stereo not drawn),x,x,-1.3%,-44.9%
Cc1cc(C)nc(N/C=C(\C#N)C(=O)c2cccc(CSc3ccccc3)c2)n1,x,x,-2.1%,-5.2%
Cc1cc(Nc2nc(N[C@@H](C)c3ccc(F)cc3)c(C#N)cc2F)n[nH]1,24.3µM*,x,x,x
CC(C)(C)OC(=O)NCCc1nnc(S(=O)(=O)Cc2ccc(Cl)cc2Cl)o1,u,x,10µM*,14.1µM*
O=C(CCS(=O)(=O)c1nc(-c2ccc3c(c2)OCO3)cc(C(F)(F)F)n1)Nc1ccccc1F,x,x,u,-66.3%
COc1ccc(/C=N/Nc2cc(C)nc3ccc(Br)cc23)cc1,u,u,11.2µM*,6.31µM*
SMILES,ATXN2 expr inh,ATXN viability,TGFb inhibitor,HepG2 viability
COc1ccc(C(C)=O)cc1CC1(C)C(=O)Nc2ccc(-c3cccc(C(F)(F)F)c3)cc21 (stereo not drawn),u,i,15.8µM*,-106.0%
OC1(c2ccc(Cl)cc2)CCNCC1,-18.1%,i,x,x
NS(=O)(=O)c1ccc(NC2=CC(=O)c3ccccc3C2=O)cc1,-15.7%,x,x,x
CC1CC=CC2C1C(=O)N(Cc1ccccc1)C2c1ccc2ccccc2c1 (stereo not drawn),x,x,11.2µM*,-74.6%
COc1cc(C(=O)N(Cc2cc3ccc(C)cc3nc2N(C)C)C2CC2)cc(OC)c1OC,x,i,x,x
Cc1ccc2[nH]c3c(N4CCN(Cc5ccccc5)CC4)ncnc3c2c1,u,u,u,7.94µM*
c1ccc(-c2cn3nc4c(nc3n2)CCCC4)cc1,5.62µM*,x,-1.2%,-31.4%
CCCCN(CC)CCNC(=O)c1cc2c(=O)n(C)c3ccccc3c2s1,-32.1%,i,u,12.6µM*

# Bioassay records as filed in PubChem BioAssay.
